Test results published in PubChem BioAssay AID2284339 (EPA ToxCast).
Activity calls are given as the source filed them. The calls were made as follows: active = hit-call score of the fitted dose curve at least 0.9, where 1 is the maximum; inactive = score below 0.9.

Each compound was assayed on NCBI gene 100038242 (assay: CCTE_GLTED_xDIO3: CCTE's Xenopus Iodothyronine Deiodinase Type 3 (xDIO3) Inhibition Assay, Great Lakes Toxicology and Ecology Division (GLTED) Lab).
Description: CCTE_GLTED_xDIO3 is a cell-free, single-readout assay designed to test the inhibitory activity of chemicals toward Xenopus (frog) iodothyronine Deiodinase Type 3 (DIO3) enzyme. Enzyme is incubated in presence of test chemical for 3 hours during which uninhibited enzyme liberates free iodide from substrate. Free iodide is measured in a second step using the Sandell-Kolthoff method.CCTE_GLTED_xDIO3 is the assay component measured from the CCTE_GLTED_xDIO assay. It is designed to make measurements of enzyme activity, a form of enzyme reporter, as detected with absorbance signals by spectrophotometry.Data from the assay component CCTE_GLTED_xDIO3 was analyzed at the assay endpoint CCTE_GLTED_xDIO3 in the positive analysis fitting direction relative to DMSO as the negative control and baseline of activity. Using a type of enzyme reporter, loss-of-signal activity can be used to understand deiodinase Type 3 activity. To generalize the intended target to other relatable targets, this assay endpoint is annotated to the 'deiodinase' intended target family, where the subfamily is 'deiodinase Type 3'.
[…]

Question: `C=CC(=O)OCC(F)(F)C(F)(F)C(F)(F)COC(=O)C=C` was tested. Which AC50 did it give?
Answer: 33.5 µM (active)

Question: With `C=C(C)C(=O)OCC(F)(F)C(F)(F)C(F)(F)F` as the compound, how does the outcome read?
Answer: inactive

Question: Which AC50 does the source give for `C=CC(=O)OCC(F)(F)C(F)(F)C(F)(F)C(F)(F)COC(=O)C=C` here?
Answer: 15.9 µM (active)

Question: With `C=C(C)C(=O)OCC(F)(F)C(F)(F)C(F)(F)C(F)F` as the compound, how does the AC50 read?
Answer: 17.7 µM (active)

Question: With `OC(O)(C(F)C(O)(O)C(F)(F)F)C(F)(F)F` as the compound, how does the AC50 read?
Answer: 19.8 µM (active)

Question: With `O=C(O)C(F)(F)C(F)(F)C(F)(F)C(F)(F)C(F)(F)C(F)(F)C(F)(F)C(F)(F)C(F)(F)C(F)F` as the compound, how does the AC50 read?
Answer: 161 µM (active)

Question: For `O=C(O)C(F)(F)C(F)(F)C(F)(F)C(F)(F)C(F)(F)C(F)(F)C(F)(F)C(F)(F)Cl`, which outcome is on record?
Answer: inactive

Question: For `O=C(O)C(F)(F)OC(F)(F)C(F)(F)OC(F)(F)C(F)(F)OC(F)(F)C(F)(F)C(F)(F)C(F)(F)F`, which AC50 is on record?
Answer: 72.2 µM (active)

Question: How did the AC50 turn out when `COc1cc(O)c(CC=C(C)C)c(O)c1C(=O)/C=C/c1ccc(O)cc1` was run?
Answer: 0.16 µM (active)

Question: For `O=C(O)C(F)(F)C(F)(F)C(F)(F)C(F)(F)C(F)(F)C(F)(F)C(F)(F)C(F)(F)C(F)(F)C(F)(F)C(F)(F)C(F)(F)F`, which outcome is on record?
Answer: inactive

Question: Which outcome does the source give for `O=P(O)(O)CCC(F)(F)C(F)(F)C(F)(F)C(F)(F)C(F)(F)C(F)(F)C(F)(F)C(F)(F)F` here?
Answer: inactive

Question: With `C=CC(=O)OCCC(F)(F)C(F)(F)C(F)(F)C(F)(F)F` as the compound, how does the AC50 read?
Answer: 24.4 µM (active)

Question: For `C=CC(=O)OCC(F)(F)C(F)(F)C(F)(F)C(F)(F)C(F)(F)C(F)(F)C(F)(F)C(F)F`, which AC50 is on record?
Answer: 20.7 µM (active)

Question: Which outcome does the source give for `O=C(Cl)C(F)(F)C(F)(F)C(F)(F)C(F)(F)C(F)(F)C(F)(F)C(F)(F)C(F)(F)F` here?
Answer: inactive
